# Where “and” joins values, the source holds several entries; their conditions need not be identical. Identical values can stand only once.
# System: human monocyte-derived macrophages (polarized)
# Experiment: cell shape (eccentricity) Z-score vs DMSO control; higher = more elongated, M2-like morphology
# Settings: 5 µM; 24 h; macrophage state: M1-polarized (IFNg + TNFa), cytokines present during treatment
# Protocol: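 Primary-screen hits were rescreened on polarized hMDMs with the differentiating cytokines (IL-4 + IL-13 or IFNg + TNFa) kept in the medium during treatment with compound at 5 uM for 24 h. The eccentricity Z-score vs DMSO wells is averaged over experiments.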
row,SMILES,cell shape (Z-score)
1,Nc1ncnc2n[nH]c(Nc3ccc(F)cc3)c12,3.71
2,O=C1Cc2c([nH]c3ccc([N+](=O)[O-])cc23)-c2ccccc2N1,4.68
3,CCCCCCCCCc1ccc(OCCOCCOCCOCCOCCOCCOCCOCCOCCO)cc1,5.89
4,CC1(C)CCC(CN2CCN(c3ccc(C(=O)NS(=O)(=O)c4ccc(NCC5CCOCC5)c([N+](=O)[O-])c4)c(Oc4cnc5[nH]ccc5c4)c3)CC2)=C(c2ccc(Cl)cc2)C1,4.11
5,COc1c(OC)c2occc2c2oc(=O)ccc12,-1.24
6,COc1cc(C2OC(c3cc(OC)c(OC)c(OC)c3)C(C)C2C)cc(OC)c1OC (centres undefined),4.93
7,C=C[C@@]1(C)CC(=O)[C@]2(O)[C@@]3(C)[C@@H](O)CCC(C)(C)[C@@H]3[C@H](O)[C@H](OC(C)=O)[C@@]2(C)O1,-1.28
8,Cn1cnc(-c2cc3nccc(Oc4ccc(NC(=S)NC(=O)Cc5ccccc5)cc4F)c3s2)c1,3.19
9,Oc1cccc(-c2nc(N3CCOCC3)c3oc4ncccc4c3n2)c1,-3.07
10,O=C(CCc1ccc(O)cc1)c1c(O)cc(O)cc1O,-3.42
11,CC1=CC(=O)CC2C1(C)CCC(C)C2(C)CC/C(C)=C\C(=O)O (centres undefined),-1.21
12,O=C(Nc1ccncc1)c1cc([N+](=O)[O-])ccc1Cl,5.38
13,c1ccc2c(Oc3nc(Nc4ccc(N5CCOCC5)cc4)c4ncn(C5CCCCC5)c4n3)cccc2c1,9.34
14,CC1(C)CCC(C)(C)c2cc(C(=O)Nc3ccc(C(=O)O)cc3)ccc21,-9.74
15,Nc1nc2ccc(OC(F)(F)F)cc2s1,-5.46
16,COc1c(OC)c(O)c2c(=O)c(O)c(-c3ccccc3)oc2c1OC,5.45
17,Cc1ccc(C(=O)Nc2ccc(S(=O)(=O)O)c3cc(S(=O)(=O)O)cc(S(=O)(=O)O)c23)cc1NC(=O)c1cccc(NC(=O)Nc2cccc(C(=O)Nc3cc(C(=O)Nc4ccc(S(=O)(=O)O)c5cc(S(=O)(=O)O)cc(S(=O)(=O)O)c45)ccc3C)c2)c1,6.07
18,CC1(C)C[C@@H]1C(=O)N/C(=C\CCCCSC[C@H](N)C(=O)O)C(=O)O,5
19,CC1CNCCN1S(=O)(=O)c1cccc2cnccc12 (centres undefined),-1.72
20,O=C(NCCN1CCCCC1)c1ccc(I)cc1,6.46
21,CNC(=O)c1ccccc1Sc1ccc2c(/C=C/c3ccccn3)n[nH]c2c1,8.44 and 13.2
22,CCN(CC)CCOc1ccc2c(c1)C(=O)c1cc(OCCN(CC)CC)ccc1-2,-4.84
23,CC(C)(C)OC(=O)Nc1ccc(-c2cc(C(=O)NCCCCCCC(=O)NO)no2)cc1,-0.14
24,CO[C@H]1C[C@H](O[C@@H]2/C(C)=C/C[C@@H]3C[C@@H](C[C@]4(CC[C@H](C)[C@@H](C5CCCCC5)O4)O3)OC(=O)[C@@H]3C=C(C)/C(=N/O)[C@H]4OC/C(=C\C=C\[C@@H]2C)[C@]43O)O[C@@H](C)[C@@H]1O,17.6

# Reference: the supplement of paper PMC7858590
